This note sets out measurements from the emibetuzumab library of Makowski et al. (2022).

Some of the results follow. No count for the full screen is at hand.

B1: VH:VL chains; a variant is named by its letters at X, in order (parent)
chain 1: QVQLVQSGAEVKKPGASVKVSCKASGYTFTDYXMHWVRQAPGQGLEWMGXVNPNXXXTTYNQKFEGRVTMTTDTSTSTAYMELRSLRSDDTAVYYCARXNXLDXWGQGTTVTVSS
chain 2: DIQMTQSPSSLSASVGDRVTITCSVSSSVSSIYLHWYQQKPGKAPKLLIYSTSNLASGVPSRFSGSGSGTDFTLTISSLQPEDFATYYCQVYSGYPLTFGGGTKVEIK

Variants of B1 are the subject of the experiment. As to the kind of experiment: yeast display scFab, FACS + sequencing. To be noted: with MET. The method, boiled down: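 Antigen binding was called positive for sequences present in both antigen-positive samples and negative for those present only in the input. These calls came from deep sequencing, in two replicates, of round-3 sorted and input populations from a heavy-chain CDR mutant scFab yeast surface library. The library was first enriched twice magnetically on HGFR-Fc-coated Protein A beads and then by FACS, gating the top 50% antigen-positive cells after 3 h labelling at room temperature with 1 nM HGFR-Fc plus anti-Myc in PBSB with 1% milk.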
Take SEARSYLV: the antigen binding call is recorded as “no binding”.

On to SEARSDVD, for which the antigen binding call was “no binding”. With FRGRGSVV, the antigen binding call is reported as “binds”. For FRGRGSAV, the antigen binding call is listed as “binds”. As for FTKAASWV, the entry is “no binding”; as for FRGRGSWV, “binds”; as for FRARGSWV, “binds”. As for FRGRDVAV, the entry is “no binding”; as for DAGTGAGD, “no binding”; as for SETTDDAV, “no binding”.

On to SEARSSLV, for which the antigen binding call is listed as “no binding”. As for FARGGYVA, the entry is “no binding”. As for DRRGDSSA, the antigen binding call is reported as “no binding”. As for YRRKGSSA, the entry is “binds”. YAEESSSA: the antigen binding call is on record as “no binding”. On to YRRGSSSA, for which the antigen binding call was “binds”. As for DRREDSSA, the entry is “no binding”; as for FRRGGASA, “binds”. As for YRRGDSSA, the entry is “binds”; as for VAAKSAAA chain 1 R38K, “no binding”; as for ATGGDDWF, “no binding”.

For the variant VEGGGDWS, the antigen binding call is given as “no binding”. As for SEARNAGD, the entry is “no binding”; as for VKGRADWA, “no binding”; as for VTGGSDVY, “no binding”. As for FAGGGDGA, the entry is “no binding”.

As for YRRGGASA, the antigen binding call is on record as “binds”. As for YRRGGSSA, the entry is “binds”; as for FATEGASA, “binds”; as for FEETDASA, “no binding”. Consider FAEGDDSA, for which the antigen binding call is “no binding”.

As for FRGKDASA, the antigen binding call was “binds”. As for FRGRDFSA, the entry is “no binding”; as for DARGGSSA, “no binding”; as for STGGDDVY, “no binding”. As for VAGTGDWD, the entry is “no binding”. As for DTGKDAGD, the entry is “no binding”.

As to SETGGDVA, the antigen binding call is “no binding”. As for SEARSAVS, the entry is “no binding”. Consider SEEASSSA, for which the antigen binding call is “no binding”. Take YRRGGSVA: the antigen binding call is on record as “binds”. For YTGTSSSA, the antigen binding call is listed as “no binding”.

Regarding DRGRDSSA, the antigen binding call is given as “no binding”. For the variant YRRRDSSA, the antigen binding call was “binds”. As for VTGGDDVY, the entry is “no binding”; as for YTGGDDVV, “no binding”; as for FKGEGSSA, “no binding”. As for FRGGGSSA, the entry is “binds”; as for FRGRGSSA, “binds”. Turning to YEGGGSSA, the antigen binding call is given as “no binding”. As for DTGRADWA, the entry is “no binding”; as for DTREGDVD, “no binding”; as for YKRGDASS, “binds”. As for YKRGDSSS, the entry is “binds”. Turning to DGRGDALS, the antigen binding call is recorded as “no binding”.

Turning to YKRGDDSS, the antigen binding call is “no binding”.

With VGTKGDAA, the antigen binding call is on record as “no binding”. As to DEGGGSSA, the antigen binding call was “no binding”.

Consider FRGTGSWA, for which the antigen binding call is given as “no binding”.

As for FRGGGSWA, the antigen binding call was “binds”. As for DATGGAVA, the entry is “no binding”. As for FRGGGAVA, the entry is “binds”.

Turning to FRGGGSAA, the antigen binding call is “binds”. As for FRGRDDWA, the entry is “no binding”; as for FRTGGAVA, “binds”; as for STGTSDVF, “no binding”. As for DAKEGDGV, the antigen binding call was “no binding”. Consider DRGGSSAA, for which the antigen binding call is “no binding”. For FAEGASSS, the antigen binding call is “no binding”. Consider FRTRDSSS, for which the antigen binding call was “binds”. As for FRTRDSAA, the entry is “binds”. As for FRGGSSAA, the entry is “binds”; as for AARADSLS, “no binding”. Turning to FRGRDFAD, the antigen binding call is “no binding”.

As for FRGRDSSF, the antigen binding call is listed as “binds”. As for FRGRDAVD, the entry is “binds”; as for FRGRDYGF, “no binding”. For DRGRDDVF, the antigen binding call is given as “no binding”. With FRGRDAVF, the antigen binding call is listed as “binds”.

On to FRGRDDVF, for which the antigen binding call is “no binding”. As for FRGRDYGD, the entry is “no binding”; as for FRGRAAVD, “binds”. As to SAEKDDGS, the antigen binding call is “no binding”. Regarding DARGGAGA, the antigen binding call is recorded as “no binding”. Regarding VGEKGDGV, the antigen binding call was “no binding”. In the case of SEKEGDAA, the antigen binding call is “no binding”. As for YRGKGFVA, the entry is “binds”. As for YRGKGFVV, the entry is “binds”. As for YRGRGFLV, the entry is “binds”; as for SRGRGFVA, “no binding”. As for YRGRGFVA, the antigen binding call is recorded as “binds”. With FRGRGFVA, the antigen binding call is “no binding”. As for VTTKSAVA, the entry is “no binding”; as for DRRKAFSA, “no binding”. As for VEEEGDAA, the entry is “no binding”.

For VAGGDDVA, the antigen binding call is “no binding”. As for VEGTGDWD, the antigen binding call was “no binding”.

Take YRGRGFVV: the antigen binding call was “binds”.

For VRGKAFVV, the antigen binding call was “no binding”.

Take VRAGADVV: the antigen binding call is “no binding”. As for VRGRGFVV, the entry is “binds”. As for YRGKGYVV, the entry is “binds”; as for VATKGFVV, “no binding”; as for VRARGFVV, “binds”.

Consider FEKEADAF, for which the antigen binding call was “no binding”. As for ATTGSASF, the entry is “no binding”; as for DAETAAAA, “no binding”; as for DAGRGAVS, “no binding”. Regarding SRGRGVGA, the antigen binding call is “no binding”.

Consider SRGRGAWS, for which the antigen binding call was “binds”. Take SRGRGAWA: the antigen binding call is on record as “binds”. With SRGRGAVS, the antigen binding call is recorded as “binds”. Regarding SRGRGSGA, the antigen binding call is “binds”. As for STGTGSGA, the entry is “no binding”. Consider SRGRDAWA, for which the antigen binding call is given as “no binding”. As for VETGNDLV, the entry is “no binding”; as for STGTGYVF, “no binding”. As for AAKEGALV, the entry is “no binding”; as for AKGRADVY, “no binding”; as for YARETAGV, “no binding”. For the variant VRGRDDGV, the antigen binding call is given as “no binding”. As for YTEGDDGD, the entry is “no binding”; as for YKRGDDGD, “binds”. As for YKRGDDLV, the entry is “no binding”. As for YRGRDDGD, the entry is “binds”. For the variant DRRGDDGA, the antigen binding call is reported as “no binding”. As for YRRGDDGD, the entry is “binds”.

Take DRAGDDGD: the antigen binding call is “no binding”.

As to DRGRDDVD, the antigen binding call is “no binding”. As for AEGGTDVV, the entry is “no binding”; as for SREAADAV, “no binding”. As for VKATAVAV, the entry is “no binding”; as for VKERGDAV, “no binding”.
